Molecules are shown by their SMILES. Activity calls are given as the source filed them. How the calls were made is not given here.

This is an account of results in PubChem BioAssay.

This test can be described thus: blockers of DNA damage checkpoint Chk1 activation – imaging, HeLa, hydroxyurea, phospho-Chk1 nuclear intensity, primary screen (AID 1187). Further: test concentration not given here. The following applies: hydroxyurea-induced phospho-Chk1 immunofluorescence imaging, higher = more signal.
For the molecule `N#Cc1ccc(C(O)C2C=CC3C(=O)N(c4ccccc4)C(=O)C3N2Nc2ccccc2)cc1` (stereo not drawn), the z-score is -0.383 (inactive).

`Cc1ccc(S[C@]2(C(=O)NCCCN(C)C)CC(=O)N(C3CCCCC3)[C@@H]2c2ccc(CO)cc2)cc1`: the z-score is 0.866 (inactive).

For the molecule `CC(CO)N1C(=O)[C@@H]2[C@H]3C(=O)OCC=C[C@H]3OC23C=CCN(C(C)(C)C)C(=O)[C@@H]13` (stereo partly drawn), the z-score was -0.602 (inactive).

With `N#Cc1ccc(NN2C(C(O)c3ccc(F)cc3)C=CC3C(=O)N(c4ccccc4)C(=O)C32)cc1` (stereo not drawn), the z-score is -0.0009 (inactive).

As to `COC(=O)c1c(CC[C@@H](CO)NC(=O)N2CCC[C@H]2Cn2cc(Cc3ccccc3)nn2)oc(C(C)=O)c1C(=O)OC`, the z-score was -0.522 (inactive).

Consider `[N-]=[N+]=Nc1ccccc1[C@@H]1OC(c2ccc(OCCCO)cc2)=N[C@]1(Cc1ccccc1)C(=O)NCC(O)CO` (stereo partly drawn), for which the z-score is -0.228 (inactive).

Turning to `COC(=O)[C@@]1(Cc2ccc(OC)cc2)[C@@H]2C(=CC(=O)[C@H]2CC(=O)C(=O)N(C)C)CN1C(=O)c1ccccc1`, the z-score was -0.0503 (inactive).

`CO[C@H]1O[C@H](CO)[C@@H](OC(=O)Nc2ccccc2-c2ccccc2)[C@H](OC(=O)Nc2ccc3c(c2)OCO3)[C@H]1OC(=O)Nc1ccc2c(c1)OCO2`: the z-score is -0.272 (inactive).

As for `CN1C(=O)C2C=CC(C(O)COCc3ccccc3)N(N(c3ccccc3)c3ccccc3)C2C1=O` (stereo not drawn), the z-score was -0.35 (inactive).

On to `CN1C(=O)C2C=CC(C(O)c3cccc(O)c3)N(Nc3ccccc3)C2C1=O` (stereo not drawn), for which the z-score was 0.118 (inactive).

Regarding `COC(=O)[C@H](Cc1ccccc1)N1CC(/C=C/C2CC2)=C[C@H]1[C@H](O)Cc1ccccc1`, the z-score is -0.749 (inactive).

As to `CC=CC(O)C1C=CC2C(=O)N(c3ccccc3)C(=O)C2N1Nc1ccccc1F` (stereo not drawn), the z-score is -0.305 (inactive).

With `O=C(NCC(F)(F)F)[C@@H]1c2ccccc2C(=O)N(Cc2cc(F)cc(C(F)(F)F)c2)[C@H]1c1ccc(CO)cc1`, the z-score was -0.205 (inactive).

Turning to `O=C1O[C@@H](c2ccccc2)[C@@H](c2ccccc2)N2[C@@H](c3ccc(O)cc3)[C@]3(C(=O)Nc4ccc(C#CC5(O)CCCCCC5)cc43)[C@@H](C(=O)NC[C@H](O)c3ccccc3)[C@H]12`, the z-score is 0.345 (inactive).

Consider `COCCCNC(=O)[C@@]1(Sc2ccc(C)cc2)CC(=O)N(C2CCCCC2)[C@@H]1c1ccc(CO)cc1`, for which the z-score is 0.592 (inactive).

As for `C=C(/C(=C/C[C@H](OC(=O)c1ccncc1)c1ccc(CO)o1)c1cc(C(=O)OC)ccc1OC)C(C)C`, the z-score was -0.218 (inactive).

With `NC(N)=NCCCn1cc(CNC(=O)[C@@H](N)Cc2ccccc2)nn1`, the z-score is -0.174 (inactive).

As for `COC(=O)[C@@]1(Cc2ccc(OC)cc2)[C@H]2c3cc(C(=O)N(C)C)n(Cc4ccc(Cl)c(C(F)(F)F)c4)c3C[C@H]2CN1C(=O)c1ccccc1`, the z-score is 0.127 (inactive).

For the molecule `C=CC[C@@]1(C(=O)N2CCOCC2)N=C(c2ccc(OCCCO)cc2)O[C@@H]1c1ccccc1CN=[N+]=[N-]`, the z-score was 0.349 (inactive).

Take `C[N+](C)(C)CCCCCCNC(=O)[C@H]1C[C@H]2C(=O)NCC(=O)N2[C@H]1c1ccc(O)cc1`: the z-score is -0.132 (inactive).

With `C=C(/C(=C/C[C@H](OC(C)=O)c1ccccc1OCCO)c1cc(C(=O)OC)ccc1OC)C(C)C`, the z-score is -0.292 (inactive).

For the molecule `O=C(NCC(F)(F)F)[C@@H]1c2ccccc2C(=O)N(Cc2ccc(OC(F)(F)F)cc2)[C@H]1c1ccc(CO)cc1`, the z-score is -0.383 (inactive).

In the case of `C=CCC(OC(C)=O)[C@@H]1[C@@H](N(Cc2ccc(-c3cccc(C(F)(F)F)c3)o2)C(=O)c2ccc(C)cc2)c2cc(OCCCO)ccc2N1C(=O)c1ccc2ccccc2c1` (stereo partly drawn), the z-score was -0.595 (inactive).

`C[N+](C)(C)CCCC[C@@H]1NC(=O)[C@H]2C[C@@H](C(=O)NCCCCCCN)[C@@H](c3ccc(O)cc3)N2C1=O`: the z-score was 0.0555 (inactive).

As for `CCCCCCc1nc(C2CC2)cc2c1[Si](C(C)C)(C(C)C)OC2`, the z-score is -0.0437 (inactive).

As for `CCOC(=O)c1ccc(NC(=O)O[C@H]2[C@H](OC(=O)Nc3ccc4c(c3)OCO4)[C@@H](OC(=O)Nc3ccc4c(c3)OCO4)[C@@H](OC)O[C@@H]2CO)cc1`, the z-score was -0.0975 (inactive).

With `COC(=O)c1nc2oc1CC[C@@H](CO)NC(=O)N(C)Cc1cnnn1C[C@H](Cc1ccccc1)NC2=O`, the z-score was -0.393 (inactive).

As for `NC(=O)N1C(=O)C2C(C1=O)C1C=C(CCCO)C2C(c2cccs2)N1Cc1cccc(OC(F)(F)F)c1` (stereo not drawn), the z-score is -0.334 (inactive).
